In PubChem BioAssay AID488922 (Johns Hopkins Ion Channel Center, 2010):
Among all 310,000 compounds or so, about 3,800 (1.2%) were called active.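 How the source made its calls: active means ratio B-score over 3 SD below the library mean, with starting fluorescence within 5 SD of its mean; inactive means the rest, inconclusive results apart.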 The sample as a whole holds a higher share of actives than the screen did.

What follows are compounds tested against Potassium channel subfamily K member 9 (Homo sapiens) (UniProt Q9NPC2) (assay: blockers of human TASK-3 (KCNK9) channel – HEK293 cells, thallium flux, primary screen (AID 488922;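 on B-score: negative B-score means less thallium flux so channel inhibition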)). Conditions: HEK293 KCNK9, FluxOR thallium flux fluorescence, at 10 µM; hits give low values.
Potassium channel subfamily K member 9 (Homo sapiens), sequence (Q9NPC2 whole entry, looked up): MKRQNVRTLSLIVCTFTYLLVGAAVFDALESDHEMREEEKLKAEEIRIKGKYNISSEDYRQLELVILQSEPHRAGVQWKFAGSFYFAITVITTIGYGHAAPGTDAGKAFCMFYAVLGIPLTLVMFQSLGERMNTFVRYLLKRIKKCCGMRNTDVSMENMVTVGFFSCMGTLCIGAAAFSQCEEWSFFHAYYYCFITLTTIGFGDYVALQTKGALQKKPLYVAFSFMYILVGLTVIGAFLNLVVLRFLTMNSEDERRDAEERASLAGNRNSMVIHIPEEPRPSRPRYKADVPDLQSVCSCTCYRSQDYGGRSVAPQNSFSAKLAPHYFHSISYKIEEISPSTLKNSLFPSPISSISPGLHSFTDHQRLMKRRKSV
`O=C(COC(=O)C1CC2C=CC1C2)Nc1ccccc1` (stereo unspecified) was tested, and the B-score was “inactive”. For `C/C(=N\N(C)C)c1ccc(OCCOc2ccc([N+](=O)[O-])cc2)cc1`, the B-score was “inactive”. In the case of `CCn1c(COc2cccc(OC)c2)nnc1SCC(=O)N1CCOCC1`, the B-score was “inactive”. `CN(Cc1c(F)cccc1Cl)S(=O)(=O)c1cccs1` was tested, and the B-score was “inactive”. In the case of `O=C(Oc1ccc(Br)cc1C(=S)N1CCOCC1)c1cccc([N+](=O)[O-])c1`, the B-score was -16.4 (active). For `CCC(c1nnnn1Cc1ccco1)N(CCc1ccccc1)Cc1cc2cccc(C)c2[nH]c1=O` (stereo unspecified), the B-score was -8.62 (active). In the case of `COc1ccccc1C(c1nnnn1C(C)(C)C)N1CCN(Cc2ccccc2)CC1` (stereo unspecified), the B-score was -21.5 (active). `C=CCSc1nc(Cc2ccc(Cl)cc2)nc2ccccc12` was tested, and the B-score was “inactive”. With `N#Cc1c(NCCO)ccc([N+](=O)[O-])c1NCCO` the B-score was “inactive”. For `Oc1ccc(/C=N/Nc2nc(-c3ccccc3F)nc3ccccc23)c(O)c1`, the B-score was -10.4 (active). With `Fc1ccc2c(c1)C(c1cccnc1)=NNC(c1cccs1)=N2` the B-score was “inactive”. In the case of `Cc1scc(C(=O)NNC(=S)NCc2ccccc2)c1C`, the B-score was “inactive”. In the case of `COc1ccc(NC(=O)C2CCC(CNC(=O)[C@@H]3Cc4ccccc4CN3)CC2)cc1` (stereo partly specified), the B-score was “inactive”. With `CC1(C)CC(=O)C=C(N2CCCC2)C1` the B-score was “inactive”. With `COc1ccc(C2CC(c3cccs3)=NN2C(=O)CSc2nnc(N)s2)cc1OC` (stereo unspecified) the B-score was “inactive”. In the case of `Cc1ccc(N2CC(C(=O)Nc3ccc(S(=O)(=O)N4CCCC4)cc3)CC2=O)cc1C` (stereo unspecified), the B-score was “inactive”. With `Cc1cccc2cc3c(N)c(C(=O)N4CCCc5ccccc54)sc3nc12` the B-score was -6.79 (active). In the case of `COc1ccc(-c2c(C(C)=O)c(C)nc3sc4c(=O)n(-c5ccc(C)cc5)nnc4c23)cc1`, the B-score was “inactive”. With `CN1CCN(CC#CCC2(O)c3ccccc3-c3ccccc32)CC1` the B-score was “inactive”. `O=C(NCc1ccco1)c1ccc(NS(=O)(=O)c2cccc([N+](=O)[O-])c2)cc1` was tested, and the B-score was -8.56 (active). With `COc1cc(NC(=S)NCc2ccc(S(N)(=O)=O)cc2)cc(OC)c1` the B-score was “inactive”. For `Cc1ccc(CN(N=Nc2nonc2N)c2nonc2N)c(C)c1`, the B-score was -10.2 (active). `COc1ccc(C2Nc3ccccc3C(=O)N2Cc2ccccc2)cc1Cn1nnc2ccccc21` (stereo unspecified) was tested, and the B-score was -8.45 (active). For `Cn1nc(C(F)(F)F)c(C(=O)Nc2cccc(C(F)(F)F)c2)c1SCc1ccc(Cl)cc1`, the B-score was -7.25 (active). `C[C@H](NC(=O)c1nc[nH]c1C(=O)NCC(=O)OC(C)(C)C)C(=O)OCc1ccccc1` was tested, and the B-score was “inactive”. In the case of `CCCCC(C(=O)NC(C)(C)C)N(Cc1ccccc1)C(=O)c1snc(C(N)=O)c1N` (stereo unspecified), the B-score was “inactive”. `Cc1ccc2nc(C)c3c(c2c1)N(c1ccccc1)CC3` was tested, and the B-score was “inactive”. With `O=c1c([N+](=O)[O-])cc(C(F)(F)F)cn1Cc1cccc(Cl)c1` the B-score was “inactive”. In the case of `COc1ccccc1C1SCCN1C(=O)c1ccc([N+](=O)[O-])cc1` (stereo unspecified), the B-score was “inactive”. With `CNC(C)C#Cc1ccc2sc3cc(OC)c(OC)cc3c(=O)c2c1` (stereo unspecified) the B-score was “inactive”. `COc1ccc(-c2n[nH]c(C)c2-c2ccccc2OC)c(O)c1` was tested, and the B-score was “inactive”. With `O=C(c1ccc(CSc2ccccc2)cc1)N1CCCCCC1` the B-score was “inactive”. `C(=N\Nc1ccc2ccccc2n1)/c1ccc2c(c1)OCO2` was tested, and the B-score was -6.68 (active). `CC(=O)Nc1ccc(SCC(=O)Nc2ccccc2Oc2ccccc2)cc1` was tested, and the B-score was “inactive”. For `COc1ccc2c(CC(=O)N3CCc4cc(OC)c(OC)cc4C3)coc2c1`, the B-score was “inactive”. `CS(=O)(=O)n1nc(-c2ccccc2)nc1NCc1ccco1` was tested, and the B-score was “inactive”. In the case of `CC(C)(C)c1nnc(NC(=O)C2c3ccccc3Oc3ccccc32)s1`, the B-score was “inactive”. `CC(=O)Nc1ccc(/C=N/Nc2ccc(C(=O)c3c(C)cc4ccccn34)cc2[N+](=O)[O-])cc1` was tested, and the B-score was “inactive”. `O=C(Cn1cc(C(=O)c2cccs2)c2ccccc21)NCc1cccs1` was tested, and the B-score was -13.5 (active). For `O=C(COc1ccc2ccccc2c1)N1CCN(C(=O)c2cccs2)CC1`, the B-score was “inactive”. In the case of `COc1ccc(S(=O)(=O)NCCc2c[nH]c3ccccc23)cc1OC`, the B-score was “inactive”. With `O=C(Cc1cccs1)N(CC1CCCO1)C1(C(=O)NC2CCCCC2)CCCCC1` (stereo unspecified) the B-score was “inactive”. For `CCOc1cc(C)c(Cl)cc1S(=O)(=O)n1nnc2ccccc21`, the B-score was “inactive”. For `Cc1ccc2oc(C(=O)N3CCN(C)C[C@@H]3C(C)C)c(C)c2c1`, the B-score was “inactive”. In the case of `COc1cccc2cc(C(C)N(CCCN3CCOCC3)C(=O)Nc3ccc(Cl)cc3)oc12` (stereo unspecified), the B-score was -9.66 (active). With `Cc1cc(C)c(SCCc2ccncc2)c(C)c1` the B-score was “inactive”. In the case of `O=C(NCCc1ccc(Cl)cc1)C1CCCN1C(=O)NCc1ccccc1` (stereo unspecified), the B-score was “inactive”. `CN(C(=O)CSc1nc(C2CC2)nc2ccccc12)c1nc(-c2ccccc2)cs1` was tested, and the B-score was “inactive”. `COc1ccccc1C(c1nnnn1CC1CCCO1)N1CCN(c2ccccc2)CC1` (stereo unspecified) was tested, and the B-score was “inactive”. In the case of `O=C(Nc1ccc(S(=O)(=O)Nc2ccccn2)cc1)c1ccccc1`, the B-score was “inactive”. For `COC(=O)Nc1ncc(CN2CCCCC2)s1`, the B-score was “inactive”. In the case of `O=C(NCc1ccco1)c1nc(-c2ccccc2)n(-c2ccccc2)n1`, the B-score was “inactive”. For `COc1ccc(-c2cnc(SCCNC(=O)c3ccc4c(c3)OCO4)[nH]2)cc1`, the B-score was “inactive”. For `C=CCOc1ccc(C(=O)Nc2ccccc2C(=O)N2CCCC2)cc1`, the B-score was “inactive”. In the case of `O=C(c1ccc(F)cc1)N1CCC(C(=O)N2CCN(S(=O)(=O)c3ccccc3Br)CC2)CC1`, the B-score was “inactive”. In the case of `O=C(NC(=S)Nc1ccc(Cl)cc1Cl)C1CC1`, the B-score was “inactive”. `CC(C)C(=O)Nc1cccc(NC(=S)NC(=O)C(c2ccccc2)c2ccccc2)c1` was tested, and the B-score was -14.9 (active). `CCN(CC)C(=O)CC1(c2ccccc2OC)CCOC(C(C)C)C1` (stereo unspecified) was tested, and the B-score was -8.7 (active). For `CN1CC(=O)N=C1N`, the B-score was “inactive”. With `COc1ccccc1C(=O)NCc1nnc(SC(C)C(=O)Nc2nccs2)n1C` (stereo unspecified) the B-score was “inactive”. With `CCOC(=O)C1=C(c2ccccc2)O/C(=C(/C(=O)OC)C(F)(F)F)S1` the B-score was “inactive”. With `CCc1nc(SCC(=O)NNC(=O)c2ccc(C)cc2)c2ccccc2n1` the B-score was “inactive”. With `CCCC1NC(=S)NC(C)=C1C(C)=O` (stereo unspecified) the B-score was “inactive”. In the case of `CCc1ccc(NC(=O)Cn2nc(C)c([N+](=O)[O-])c2C)cc1`, the B-score was “inactive”. In the case of `CN(Cc1ccccc1)C(=O)COC(=O)c1ccccc1Nc1ccccc1`, the B-score was “inactive”. In the case of `COC(=O)N/N=C/c1cn(CCCOc2ccc(C)cc2)c2ccccc12`, the B-score was “inactive”. `COC(=O)c1c(NC(=O)C(=O)N2CCCCC2)sc2c1CC(C)(C)OC2` was tested, and the B-score was “inactive”. For `O=C(/C=C/c1cccc([N+](=O)[O-])c1)N1CCN(Cc2ccccc2)CC1`, the B-score was “inactive”. With `CC(C)(C)SCCSC1=CC(=O)CC(c2ccccc2)C1` (stereo unspecified) the B-score was “inactive”. For `O=C(Cc1ccccc1)NCc1ccc(F)cc1`, the B-score was “inactive”. For `COc1ccc(C(=O)Nc2ccccc2C(=O)NCc2ccco2)cc1`, the B-score was “inactive”. For `Cc1cc(=O)[nH]c(Nc2cccc(Br)c2)n1`, the B-score was “inactive”. For `Cc1ccc(C)c(OCCC(=O)OCC(=O)c2ccc3c(c2)NC(=O)CO3)c1`, the B-score was “inactive”. For `CN(CC(=O)Nc1ccc(F)cc1)CC(=O)Nc1ccc(Cl)c(S(=O)(=O)N2CCOCC2)c1`, the B-score was “inactive”. In the case of `Cc1sc2nc(CSCC(=O)NC3CCCCC3)[nH]c(=O)c2c1C`, the B-score was “inactive”. `Cc1c(NS(=O)(=O)c2ccc(NC3CCCC3)c([N+](=O)[O-])c2)c(=O)n(-c2ccccc2)n1C` was tested, and the B-score was “inactive”. For `CC(c1ccccn1)N(CCN(C)C)C(=S)Nc1ccccc1F` (stereo unspecified), the B-score was “inactive”. For `COc1ccc(S(=O)(=O)N2CCN(C(=O)N(C)C)C2C)cc1` (stereo unspecified), the B-score was “inactive”. For `O=C(/C=C/c1ccc([N+](=O)[O-])cc1)NCCSCc1ccco1`, the B-score was “inactive”. `Cc1ccc(CNC(=O)C2(C(F)(F)F)C/C(=C\Cc3ccccc3)CCCO2)o1` (stereo unspecified) was tested, and the B-score was “inactive”. For `CN1CCN(C2Cc3ccc(Cl)cc3Sc3ccc(F)cc32)CC1` (stereo unspecified), the B-score was “inactive”. With `CCCNC(=O)CSc1nc(Cc2ccccc2)nc2ccccc12` the B-score was -7.59 (active). In the case of `O=C(CCC1CCCC1)N=C1SC2CS(=O)(=O)CC2N1Cc1ccccc1` (stereo unspecified), the B-score was “inactive”. With `CCc1ccc(NC(=O)NC(C)c2ccc3c(c2)OCO3)cc1` (stereo unspecified) the B-score was “inactive”. For `CC(C)c1ccc2c(c1)c(SC(C)(C)C)c(CC(C)(C)C(=O)O)n2Cc1ccc(Cl)cc1`, the B-score was “inactive”. With `Cc1nc2nc(SCC(=O)Nc3cccc(F)c3)[nH]c2cc1Br` the B-score was “inactive”. In the case of `CCCC1=Nc2cc(C(=O)NCc3ccco3)ccc2Sc2ccccc21`, the B-score was -8.7 (active). For `COc1ccccc1-c1nc(SC)n[nH]1`, the B-score was “inactive”. In the case of `COc1cccc(OC)c1C(=O)Nc1sc2c(c1C(N)=O)CCCC2`, the B-score was -11.2 (active). In the case of `CCOC(=O)[C@@H]1[C@H]2COc3cc(OC)ccc3[C@H]2N2C(=O)N(c3ccc(F)cc3)C(=O)[C@]12C`, the B-score was “inactive”. `C=CCOc1ccc(/C=N/NC(=O)C(C)Sc2ccccn2)cc1OCC` (stereo unspecified) was tested, and the B-score was -8.3 (active). `Cc1cccc(CC(=O)N2CCN=C2SCc2ccc([N+](=O)[O-])cc2)c1` was tested, and the B-score was “inactive”. For `CCOC(=O)Cc1cc(=O)[nH]c(/N=C(\N)Nc2ccc(OC)cc2)n1`, the B-score was “inactive”. In the case of `COc1ccccc1-c1nnc(-c2ccc(F)cc2)o1`, the B-score was “inactive”. With `O=C(CSc1ncn[nH]1)NCc1ccc2c(c1)OCO2` the B-score was “inactive”. For `C/C=N/N(c1ccccc1)c1ccccc1`, the B-score was “inactive”. For `Cc1ccc(CCN2CC(C(=O)NCCc3ccccc3)CC2=O)cc1` (stereo unspecified), the B-score was “inactive”. With `COc1ccc(CN2CCC(c3nc4ccc(Cl)cc4[nH]3)CC2)cc1` the B-score was “inactive”. For `COc1ccc2nc(Nc3nc(-c4cc5ccccc5oc4=O)cs3)sc2c1`, the B-score was -6.66 (active). In the case of `Nc1cc(C(F)(F)F)ccc1N1CCOCC1`, the B-score was “inactive”. With `O=C(CNC1CCCCC1)NCC1(c2ccccc2)CCCC1` the B-score was -7.46 (active).
